Assay outcomes (PubChem BioAssay)
aSyn 5UTR act: Activators via SNCA 5'UTR binding, MLPCN; AID 1814, 2009; actives 7.1% (n = 300,000); activity score, % (tested at 7.5 µM), hits read low; alpha-synuclein 5'UTR reporter, activators screen; in the data active = activity score below about -60%
Numbers stand for hits; i = inactive. Shown is part of a subset that was picked to be rich in hits.

SMILES | aSyn 5UTR act
CN(Cc1nc(-c2ccccc2)no1)C1CCOCC1 | -98
O=[N+]([O-])c1cccc(-c2nnc(-c3ccccc3F)o2)c1 | -161.5
COc1cccc(NC(=O)c2ccn(C)n2)c1 | -73.5
O=C(Nc1ccc(Cl)c(Cl)c1)OCc1cncs1 | -97
O=c1c2ccccc2ncn1CCCOc1ccccc1[N+](=O)[O-] | -149.7
CCc1c(C)sc(NC(=O)c2ccco2)c1C#N | -104
O=C(Nc1ccc(Cl)cn1)c1ccc(COc2ccccc2Br)o1 | -116.7
O=C(NCc1cccnc1)NC1(C(F)(F)F)Oc2ccccc2O1 | -66
O=C(Nc1ccc2nn(-c3ccccc3)nc2c1)c1ccc2c(c1)OCCO2 | -82
CN(C(=O)/C=C/c1ccccc1)C1CCCCC1 | -98
COc1cc(/C=N/NC(=O)c2ccccn2)cc2c1OCO2 | -95.4
COc1ccc(Nc2sc(C(=O)Nc3cccc(Cl)c3)c(N)c2C(=O)Nc2ccccc2OC)cc1 | -67
O=[N+]([O-])c1ccc(N2CCN(c3ccccc3)CC2)cc1 | -80
O=C(NC1CC1)c1cc2c(s1)-c1ccccc1OC2 | -82.4
Cc1cc(C(=O)OCc2nc3ccccc3s2)c(C)o1 | -125.9
Cc1nc(-c2ccc(NC(=O)C3CCCCC3)cc2)cs1 | -174
O=C(NC(=S)NCCc1ccccc1)c1ccco1 | -80
O=c1c2ccccc2nc(COc2ccccc2)n1/N=C/c1ccco1 | -86
Cc1ccc(O)c(C2=Nc3ccccc3C2(C)C)c1 | -157
Cc1cccc(Oc2coc3cc(OC(=O)c4cncc(Br)c4)ccc3c2=O)c1 | -73
O=C(NCCc1c[nH]c2ccccc12)c1ccc(Cl)cc1 | -221
Nc1nc(Cl)nc2c1ncn2C1CC(O)C(CO)O1 (stereo not drawn) | i
Cc1c(Cl)ccc2sc(NC(=O)C3CC3)nc12 | -84.7
CC1Oc2ccccc2N(CC(=O)NCc2ccc3c(c2)OCO3)C1=O (stereo not drawn) | -106
OCCNc1c2ccccc2nc2c(F)c(F)c(F)c(F)c12 | -84
SMILES | aSyn 5UTR act
COc1cccc2cc(C(=O)NCc3ccccc3Cl)c(=O)oc12 | -101
CC(C)CN(C)C(=O)CCc1nnc(Cc2cccc(C(F)(F)F)c2)o1 | -143
O=C(Nc1nnc(C2CCCCC2)s1)c1ccc(Br)s1 | -219.0
CCN1/C(=C/C=C/C=C/c2sc3ccccc3[n+]2CC)Sc2ccccc21 | i
O=C(NCCc1ccccc1)c1ccc(Br)o1 | -93
Oc1ccc(/C(Cc2ccc3ccccc3n2)=N\Nc2ccccc2)c(O)c1 | -90
Cc1ccc(N/N=C/C=C/c2ccco2)cc1 | -157
COc1ccc(-c2csc(Nc3ccc(C)cn3)n2)cc1 | -180
O=C(Nc1nc2ccccc2s1)c1ccc(N2CCCCC2)c([N+](=O)[O-])c1 | -67
CCOc1ccc(/C=N/Nc2nc(C)cs2)c(O)c1 | -260
COCCN1CCN(C(=O)c2cc(COc3ccc(Cl)cc3OC)on2)CC1 | -120
CCOC(=O)c1cnn(-c2ccc(C(F)(F)F)cn2)c1N | -277.4
O=[N+]([O-])c1ccccc1OCc1nc(-c2cccs2)no1 | -114
CN1CCC(=NOc2ccc([N+](=O)[O-])cc2)CC1 | -93
COC(=O)c1ccc(NC(=O)c2ccc3nc(C)sc3c2)cc1 | -180
Cc1ccc2c(Cl)c(C(=O)N/N=C/c3cccn3C)sc2c1 | -134.9
CCOc1cc(CNc2ccc3c(c2)OCCO3)cc(Br)c1OCC | i
Cc1ccc2nc(-c3ccc(NC(=O)CSc4ccccc4)cc3)[nH]c2c1 | -98
CC1CCCCN1C(=O)CSc1nnc(-c2ccccc2F)o1 (stereo not drawn) | -84.1
CCOC(=O)Cc1c(C)nc2c(-c3ccccc3)c(-c3ccccc3)[nH]n2c1=O | -85
COc1cc(CNc2ccc3[nH]c(=O)[nH]c3c2)ccc1OCc1ccccc1F | -107
O=C(Nc1sc2c(c1C(=O)NCc1ccco1)CCCC2)c1ccc2c(c1)OCO2 | -187
Clc1ccc(/C=N/NC2=Nc3cccc4cccc2c34)cc1 | -191
CCC(=O)N(c1ccc(C(=O)O)cc1)c1nc(-c2ccc(OC)cc2)c(C)s1 | -184.7
CN(C)c1ccc(NC(=O)CN2CCc3ccccc3C2)cc1 | -79
SMILES | aSyn 5UTR act
O=C(NCCc1ccccc1)c1ccccc1C(=O)NCCc1ccccc1 | -113
Nc1nn2cc(-c3ccccc3)nc2c2ccccc12 | -112
CSc1ccc(-c2nnn(Cc3ccccn3)n2)cc1 | -146
O=Nc1c2nc3ccccc3n(O)c-2c2ccccc12 | -129.0
O=C(Nc1cccc(Cl)c1N1CCCC1)c1cccc(-c2cc3ccccc3oc2=O)c1 | -101
O=C(OCc1ccccc1)c1cccc(-c2nnn(Cc3ccccc3)n2)c1 | -91
CCCCCCC(=O)c1c(C)[nH]c(C(=O)OCC)c1C | -114
CC(c1ccccn1)N(C)C(=O)c1ccc2nc(Cc3ccccc3F)oc2c1 (stereo not drawn) | -102
O=c1c(N2CCCCC2)coc2ccccc12 | -86.2
O=C(Nc1ccc2oc(-c3ccccc3)nc2c1)c1cc(-n2cnnc2)ccc1Cl | -64
Cc1nc2ccc(NC(=S)NC3CCCCC3)cc2nc1C | -173
Cn1c(/C=C/c2cccc([N+](=O)[O-])c2)c([N+](=O)[O-])c(=O)n(C)c1=O | -193.9
COc1ccccc1OCC#CCSc1ncccn1 | -81
CCN(CC)c1ccc(NC(=O)c2cnn(CC)c2)cc1 | -95
COc1ccc(-c2nc(-c3cccnc3)no2)cc1OC | -132
CN1C(=O)/C(=C\c2ccc(N(C)C)cc2)OC1=S | -67.5
CCS(=O)(=O)Nc1ccc(C2=NN(C(=S)Nc3ccccc3)C(c3ccco3)C2)cc1 (stereo not drawn) | -81
CCCc1ccc(OCc2ccc(C(=O)N3CCSCC3)o2)cc1 | -147.7
CC(=O)c1cc2c(=O)c3ccccc3oc2nc1C | -116
NC1=C(Br)C(=O)c2ccccc2C1=O | i
CN(C(=O)c1cc(-c2ccc3c(c2)OCO3)on1)c1ccccc1 | -167
Cc1ccccc1NC(=O)CSC1=C(C#N)C(c2ccsc2)CC(=O)N1 (stereo not drawn) | -84
COc1cccc(/C=N/Nc2nccnc2Cl)c1O | i
C(=N\N=C\c1ccccc1)/c1ccccc1 | -96
COc1cc(/C=C(/C(=O)c2cccs2)c2nc3ccccc3[nH]2)ccc1O | -86
SMILES | aSyn 5UTR act
O=C(N/N=C/c1cccs1)c1ccccn1 | -79.2
N#Cc1cccc(NC(=O)CSc2ccc3c4c(cccc24)C(=O)c2ccccc2-3)c1 | -154.4
c1ccc(CSc2nnc(-c3ccco3)o2)cc1 | -96.6
C=CCn1cccc(/C=C/C(=O)c2ccc(C(C)(C)C)cc2)c1=S | -74
O=C(Nc1ccccc1)N1CC=C(c2ccc(F)cc2)CC1 | -167.3
O=C(Nc1ccc(N2CCOCC2)cc1)c1cc2ccccc2o1 | -110
CCCOc1cccc(-c2cc(-c3n[nH]c(=S)n3CC)c3ccccc3n2)c1 | -71.6
O=C(Nc1ccc2ccccc2c1)c1cccc(F)c1 | -117.2
O=C(NC(=S)Nc1ncccn1)c1ccccc1Cl | -181
Cc1cccc(N=Nc2cn[nH]c2-c2ccco2)c1 | -125
Cn1nc(-c2ccc(Cl)cc2)c2cc(C(=O)NCCCN3CCOCC3)sc21 | -134
O=C(CSc1nnc(-c2ccc(F)cc2)o1)N1CCCC1 | -113.8
CCCOc1ccc(-c2cc(C(=O)NCC3CCCO3)c3ccccc3n2)cc1 (stereo not drawn) | -73
C/C(N)=C(/C#N)C(=O)CSc1nnc(-c2ccc(OC(F)F)cc2)o1 | -204.3
COc1ccc(C#Cc2ccc3c(c2)c(=O)c2ccccc2n3C)cc1 | -124.6
